Data on 87 compounds can be found in PubChem BioAssay AID1259318 (Sanford-Burnham Center for Chemical Genomics, 2017).

Structures are written as SMILES. Screen size: about 370,000 compounds; about 3,000 (0.81%) were called active. The entries come from a sample that favours actives as a whole. Unmarked numbers belong to inactive results.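 Rule for the calls: active = activity above about 14% (limit read from the data; passing the limit was not always enough); inactive = the rest.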

Sequence of Nuclear receptor subfamily 1 group D member 1 (Homo sapiens) (P20393 whole entry, looked up): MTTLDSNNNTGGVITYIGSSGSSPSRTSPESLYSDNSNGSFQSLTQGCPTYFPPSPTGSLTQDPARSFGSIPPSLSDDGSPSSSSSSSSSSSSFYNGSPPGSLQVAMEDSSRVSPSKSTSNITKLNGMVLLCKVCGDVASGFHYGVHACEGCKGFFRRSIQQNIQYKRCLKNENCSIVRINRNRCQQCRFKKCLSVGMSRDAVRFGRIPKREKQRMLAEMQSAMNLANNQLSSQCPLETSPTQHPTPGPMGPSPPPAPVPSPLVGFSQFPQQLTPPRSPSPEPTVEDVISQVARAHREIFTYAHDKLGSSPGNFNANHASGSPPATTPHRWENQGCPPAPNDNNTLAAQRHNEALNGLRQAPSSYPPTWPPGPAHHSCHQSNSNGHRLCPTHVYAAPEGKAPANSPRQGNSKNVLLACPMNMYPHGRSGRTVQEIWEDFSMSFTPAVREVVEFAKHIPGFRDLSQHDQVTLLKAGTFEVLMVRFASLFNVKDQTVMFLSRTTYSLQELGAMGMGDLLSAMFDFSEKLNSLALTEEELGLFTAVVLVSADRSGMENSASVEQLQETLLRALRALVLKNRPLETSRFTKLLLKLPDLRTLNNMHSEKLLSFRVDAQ

The assay has as its target Nuclear receptor subfamily 1 group D member 1 (Homo sapiens) (UniProt P20393). The experiment in a line: Rev-erbα–DNA interaction modulation – biochemical, FITC-DNA, fluorescence polarization, uHTS, primary screen (AID 1259318).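 Note: 0% = DMSO wells with 35 nM protein and 100% = DMSO wells with 750 nM protein.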 The following applies: Rev-erbα–FITC-DNA binding, 90 min, at 10 µM, active compounds read high. In general terms: Polarisation of emitted light reports the rotation of a fluorescent probe.
Consider `Cc1[nH]c2ccccc2c1CC(=O)Nc1ccc(Nc2cccnc2)c(-c2cccc(Cl)c2)c1`, for which the activity is 3.32%.

As to `CCOc1ccc(C(=O)Nc2nccs2)cc1[N+](=O)[O-]`, the activity is 13.7%.

`Cc1c(-c2ccccc2)nc(N)c(C#N)c1-c1cccs1`: the activity was 29.3% (active).

Regarding `CCCCCCCCCc1ccc(OCCOCCOCCOCCOCCOCCOCCOCCOCCO)cc1`, the activity is 2.2%.

For the compound `COc1ccccc1C(=O)Oc1ccc(N2C(=O)CCC2=O)cc1`, the activity is -3.5%.

Regarding `O=c1cc(Cl)c2ccccc2n1-c1ccccc1`, the activity is -2.63%.

Regarding `FC(F)(F)c1cccc(NC(=S)OC2CCC23CCC(c2ccccc2)CC3)c1` (configuration not stated), the activity is 5.79%.

As to `Cc1ccc(-n2c(SCC(=O)NCCC3=CCCCC3)nc3n[nH]c(C)c3c2=N)cc1Cl`, the activity is 34.3% (active).

As for `CCC(C)[C@H]1O[C@]2(CC[C@@H]1C)C[C@@H]1C[C@@H](C/C=C(\C)[C@@H](O[C@@H]3C[C@H](OC)[C@H](O[C@H]4C[C@H](OC)[C@@H](O)[C@H](C)O4)[C@H](C)O3)[C@@H](C)/C=C/C=C3\CO[C@@H]4[C@H](O)C(C)=C[C@@H](C(=O)O1)[C@]34O)O2` (some centres not stated), the activity is 6.63%.

On to `Cc1nn(C)cc1N1C(=O)c2cccc3c(N)ccc(c23)C1=O`, for which the activity is 153% (active).

On to `Cc1ccc2nc(SCc3nnc(-c4ccccc4[N+](=O)[O-])o3)c(C#N)cc2c1`, for which the activity was -0.86%.

With `C=CCN1[C@H](CC(C)C)COc2cccc(N3CCCC3)c2S1(=O)=O`, the activity was 5.72%.

For the compound `CO/N=C(/C(=O)N[C@@H]1C(=O)N2C(C(=O)O)=C(CSc3nc(=O)c(O)nn3C)CS[C@H]12)c1csc(N)n1`, the activity was -8.75%.

For `O=S(=O)(c1ccc(Br)cc1)c1nc(-c2ccccc2)oc1NCc1cccnc1`, the activity is 27.6% (active).

In the case of `CCOc1cccc(C(=O)Nc2nnc(-c3cccs3)s2)c1`, the activity is 23.2% (active).

Consider `Cc1cc(NC(=O)CSc2nnc(-c3ccc(Cl)s3)o2)no1`, for which the activity was 6.3%.

Regarding `O=C(COC(=O)c1cccc(Cl)c1)Nc1ccc2[nH]c(=O)[nH]c2c1`, the activity is -0.59%.

For `CN1C(=O)c2cccc3c(N)ccc(c23)C1=O`, the activity is 275% (active).

Take `COCC(=O)N[C@@H]1C[C@@H]2O[C@@H](CO)CC[C@@H]2O[C@@H]1CCc1ccc(-c2ccccc2)cc1`: the activity is -1.13%.

For the compound `CSc1ccccc1NC(=O)CN(C)CC(=O)Nc1cccc(Br)c1`, the activity was -5.77%.

Turning to `CCCCCC1CC(COc2ccccc2)OC1=O` (configuration not stated), the activity is 3.77%.

For `COc1ccc(CCNC(=O)CSc2nnc(-c3cccc(F)c3)o2)cc1OC`, the activity is 6.95%.

For the compound `Cc1cc(/C=C(/C#N)C(=O)Nc2ccc(Cl)cc2)c(C)n1-c1cccnc1`, the activity is 23.3% (active).

In the case of `O=C(CSc1ncnc2c1oc1ccccc12)NC1CCCC1`, the activity is -1.38%.

`CCN(CC)c1ccc(NC(=O)CN2CCN(c3ccccn3)CC2)cc1`: the activity is -0.51%.

On to `COc1ccc(-c2c(C)cc3oc(=O)cc(-c4ccccc4)c3c2C)cc1C=O`, for which the activity is 18.5% (active).

In the case of `Cc1ccc(N=C2NC(=O)c3cccc([N+](=O)[O-])c32)cc1`, the activity was -0.93%.

On to `C#CCN(N(C)c1ncc(C(F)(F)F)cc1Cl)S(=O)(=O)c1ccc2ccccc2c1`, for which the activity is 7.14%.

`COc1ccc(N(C(=O)c2snc(C(N)=O)c2N)C(C(=O)NC2CCCC2)c2ccco2)cc1OC` (configuration not stated): the activity was 4.63%.

As to `CSc1ccc(-c2c(C#N)c(N)nc3c2c(C)nn3-c2ccccc2)cc1`, the activity was 59.1% (active).

As for `CCOC(=O)N1CCN(C(=O)COCc2cc(-c3ccc4c(c3)OCO4)on2)CC1`, the activity was 2.06%.

With `CC(NC(=O)C(C)(C)C)C(c1cccs1)N1CCN(Cc2ccccc2)CC1` (configuration not stated), the activity is -5.62%.

For the compound `Cc1nc(SCC(=O)Nc2cc(C)on2)c2c3c(sc2n1)CCCC3`, the activity is 27% (active).

In the case of `COc1ccc(C)cc1NC(=O)NCCCCc1ccccc1`, the activity was -4.58%.

In the case of `Cc1ccc(-c2ccc(CN3C(C)C(=O)N(Cc4cn(CCC5OCCCO5)nn4)CCS3(=O)=O)cc2)cc1` (configuration not stated), the activity was 1.81%.

Take `CCOC(=O)c1ccc(NC(=O)Cn2cnc3cc(C)c(C)cc32)cc1`: the activity is 1.51%.

Take `C=CCN(N=Nc1cccc([N+](=O)[O-])c1)c1cccc([N+](=O)[O-])c1`: the activity was 9.23%.

For `COC(=O)Nc1ccc(S(=O)(=O)N(C)CC(F)(F)C(F)F)cc1`, the activity was 3.77%.

For the compound `NC1=NC(c2ccc([N+](=O)[O-])cc2)N(c2ccc(F)cc2)C(N)=N1` (configuration not stated), the activity is 5.54%.

In the case of `O=C(CN1CCC(NC(=O)C2CC2)CC1)Nc1ccccc1[N+](=O)[O-]`, the activity was -2.64%.

Turning to `COc1ccc2sc(-c3ccc(S(C)(=O)=O)cc3)c(-c3ccc(C(N)=O)cc3)c2c1`, the activity was 29.1% (active).

For the compound `CCC(C(=O)NC1CCCCC1)N(C(=O)c1snc(C(N)=O)c1N)c1ccc(OC)cc1OC` (configuration not stated), the activity was 2.92%.

Regarding `CCOC(=O)c1ccc(NC(=S)N2CCN(c3ccccn3)CC2)cc1`, the activity is 26.1% (active).

For the compound `Nc1nc2c(ncn2[C@@H]2O[C@H](C(=O)N[C@H](Cc3ccccc3)C(=O)NCC3CCCCC3)[C@@H](O)[C@H]2O)c(=O)[nH]1`, the activity is 2.3%.

On to `O=C(NCCCc1ccccc1)[C@H](Cc1ccccc1)NC1(C(=O)NCCc2c[nH]c3ccccc23)CCC1`, for which the activity is 1.61%.

`Clc1ccc(Cl)c(Oc2ccc(Oc3nc(Cl)ccc3Cl)cc2)n1`: the activity was -2%.

With `O=S1(=O)CC(N2CCN(Cc3ccccc3F)CC2)CN1Cc1cn(Cc2ccccc2)nn1` (configuration not stated), the activity was -7.27%.

For `N#C/C(=C\c1cccnc1)C(=O)Nc1ccc(SC(F)F)cc1`, the activity was -6.19%.

As to `CN(C(=O)CSc1nnc(-c2ccc(C(C)(C)C)cc2)n1C)C1CCS(=O)(=O)C1` (configuration not stated), the activity was -0.03%.

On to `Cc1ccc2nc(-c3ccc(NC(=O)CN(C)S(=O)(=O)c4ccccc4)cc3)sc2c1`, for which the activity is 8.26%.

Consider `CC12CCC(=O)C=C1CCC1C2[C@@H](O)CC2(C)C1CC[C@]2(O)C(=O)COP(=O)(O)O` (some centres not stated), for which the activity is 1.93%.

For the compound `CCOC(=O)CSc1nc2ccc(C)cc2n2cnnc12`, the activity is 1.03%.

With `COc1nc(-c2ccc(Cl)cc2)ccc1-c1noc(-c2cccs2)n1`, the activity is 56.6% (active).

Regarding `COc1ccc(-n2nc3c(c2NC(=O)c2ccc(N4C(=O)CCC4=O)cc2)CSC3)cc1`, the activity is 1.69%.

For `CCn1c(SCC(=O)N(C)C2CCS(=O)(=O)C2)nnc1-c1cccs1` (configuration not stated), the activity was 1.18%.

Turning to `CC(=O)c1cc2c(cc1NC(=O)Cn1nc(-c3ccc(F)cc3)ccc1=O)OCO2`, the activity was 1.35%.

For `c1ccc(CSc2ncnc3c2sc2nc(N4CCOCC4)c4c(c23)CCCC4)cc1`, the activity was 158% (active).

For `COc1cccc(-c2ccc(C#N)c(SCC(=O)NCCc3ccc(Cl)cc3)n2)c1`, the activity is 29.2% (active).

`COCCCNc1nc2c(-c3cccc(C(F)(F)F)c3)nnn2c2ccccc12`: the activity was 15.6%.

As for `COCCOC(=O)c1c(C)oc2cc(Br)c(OCC(N)=O)cc12`, the activity was -0.63%.

For `CCCc1nc(SCC(=O)Nc2ccc(S(=O)(=O)N(C)C)cc2)c2ccccc2n1`, the activity is 28% (active).

For `Cn1sc(=O)c2cc(S(=O)(=O)NC3CC3)ccc21`, the activity is -1.88%.

With `CN1C(=O)c2ccc(NC(=O)c3c(F)c(F)c(F)c(F)c3F)cc2C1=O`, the activity is -2.78%.

On to `Cn1c(=O)[nH]c(=O)c2c1nc(CN(Cc1ccccc1)Cc1ccccc1)n2CCN1CCOCC1`, for which the activity is -1.09%.

Turning to `COc1ccc(CCNC(=O)CCC(=O)NC2CCCCC2)cc1OC`, the activity is -2.47%.

With `COc1ccc(-c2cc(-c3nnc(SCC(=O)Nc4cccc5ccccc45)n3N)[nH]n2)cc1`, the activity was -0.24%.

Regarding `COc1cc(/C=C/C(=O)n2cnc3ccccc32)cc(OC)c1OC`, the activity is 11.5%.

With `COc1ccc(Cl)cc1-c1cc(C(=O)Nc2cc(OC)c(OC)c(OC)c2)[nH]n1`, the activity is 0.68%.

On to `COc1ccc(-n2nc(C(=O)NCC(=O)Nc3cccc(C)n3)c3ccccc3c2=O)cc1`, for which the activity is 29.5% (active).

Take `CC(Oc1ccccc1)C(=O)N[C@@H]1C(=O)N2[C@@H]1SC(C)(C)[C@@H]2C(=O)O` (some centres not stated): the activity was -0.45%.

On to `CCC(C)NC(=O)c1cc(Cl)ccc1OC` (configuration not stated), for which the activity was -0.16%.

Take `COc1ccc(CN(C(=O)CSc2nnc(-c3ccc(OC)c(OC)c3)o2)c2ccc(F)cc2)cc1`: the activity is 4.8%.

Consider `Cc1cc(Cl)ccc1NNC(=O)c1snnc1C`, for which the activity is 3.67%.

As to `CC(=O)c1c(C)n([O-])c2ccccc2[n+]1=O`, the activity was 4.5%.

In the case of `COc1ccc(OCC(=O)Nc2cc(C)c(Cl)cc2OC)c([N+](=O)[O-])c1`, the activity is 1.26%.

As to `CC1(Oc2ccccc2-c2ccno2)CCN(Cc2ccc(-c3ccccc3)o2)C1` (configuration not stated), the activity is -3.17%.

`O=C(NCc1ccc2c(c1)OCO2)c1c(O)nc2sccn2c1=O`: the activity is -1.37%.

On to `CCCCCCCCCCCCCCCCO`, for which the activity is 2.41%.

As to `CCN1/C(=C\c2ccc3ccccc3[n+]2CC)Sc2cc(C)ccc21`, the activity was 73.3% (active).

As for `CC(=O)c1ccc(N2CCN(S(=O)(=O)c3ccc4c(c3)CC(=O)N4C)CC2)cc1`, the activity was 1.85%.

With `Cc1cccc(C)c1NC(=O)CSc1nc2c([nH]1)c(=O)n(C)c(=O)n2C`, the activity is 3.98%.

With `COc1ccc(CC(=O)Nc2ccc(-c3nnc(-c4ccc(C)cc4)o3)cc2)cc1`, the activity is 26.4% (active).

Consider `CN1CCc2nc(SC(C(=O)O)c3ccccc3)c(C#N)c(-c3cccs3)c2C1` (configuration not stated), for which the activity is -2.52%.

In the case of `Cc1nonc1OCCn1nnnc1N`, the activity is 0.14%.

As for `Cc1cc(C#N)c(SCC(N)=O)nc1-c1ccc(F)cc1`, the activity is -0.55%.

On to `O=C(Nc1ccc(F)c(Cl)c1)C1CCN(S(=O)(=O)c2cccnc2)CC1`, for which the activity was -4.36%.

In the case of `COc1ccc(-c2ccc3nnc(SCC(=O)Nc4ccc(NC(C)=O)cc4)n3n2)cc1`, the activity was -7.04%.
